Experimental data as given in PubChem BioAssay (NCI).
About 83,000 compounds went through this panel and 20% of them were active in at least one assay; those are over-represented in the sample as a whole.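 Growth was measured after 48 h exposure to one concentration of compound in 96-well plates. Values under 10 count as active.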 Unmarked numbers belong to inactive results. Activity calls are given as the source filed them.

Tested on: A498 renal
Test: NCI-60 one-dose screen, 48 h (100 = growth as untreated, 0 = no growth, -100 = all killed)
Conditions: 10 µM unless noted

Structure (SMILES)	growth
C=CC(=O)N1CCN(c2ccc3nc4c(nc3c2C(F)(F)F)C(=O)c2ncccc2C4=O)CC1	134%
O=C(N/N=C/c1ccc(-c2cccc([N+](=O)[O-])c2)s1)c1[nH]c2ccc(Br)cc2c1-c1ccccc1	132%
CC(=O)c1c2c(c3ccc4c5ccccc5ccc4n13)C(=O)c1ccccc1C2=O	189%
CC1=NN(C2=NC(=O)C(CC(=O)Nc3ccccc3C(F)(F)F)S2)C(c2ccc(N(C)C)cc2)C1 (stereo not drawn)	79.2%
Cc1ccc(C2CC(c3ccc(NC(=O)Nc4ccccc4)cc3)=NN2c2ccc(S(C)(=O)=O)cc2)cc1 (stereo not drawn)	-16.3% (active)
O=C(CSc1nc2sc3c(c2c(=O)n1-c1ccc(Cl)cc1)CCCC3)N/N=C/C=C/c1ccccc1	-40.8% (active)
O=C(COc1ccc(/C=C2/C(=O)Nc3ccc(Cl)cc32)cc1)Nc1ccc(Br)cc1	-51% (active)
CC(C)(C)OC(=O)N1CCC2(CC1)Oc1ccccc1[C@H]1CC(c3ccc(Br)cc3)=NN12	98.7%
N#Cc1c(-c2ccc(F)cc2)nc(SCc2ccc(F)cc2)nc1N1CCNCC1	96.5%
COc1ccc(N=Nc2c(N)nn3c(N)c(C#N)c(-c4ccccc4)nc23)cc1	113%
Cc1cccc(-c2ccccc2Oc2ccc3nnc(Cl)n3n2)c1	117%
CCN1CCN(Cc2ccc(C(=O)Nc3cccc(Nc4ccc5c(OC)cccc5n4)c3)cc2C(F)(F)F)CC1	-88.8% (active)
COc1cc(NC(=O)CSc2nnc(-c3ccc(-c4nc5ccc(Cl)cc5[nH]4)cc3)o2)cc(OC)c1OC	137%
